This is a sample that favours compounds with a hit; in the whole collection about 2.4% have one here.
SENP8 block-1: inhibitors of human SENP8 protease; Q96LD8; recombinant SENP8, Nedd8 substrate fluorescence; inhibition, % at 20 µM; hit rate 0.64% among 360,000; AID 602440; in the data active = inhibition mostly above about 40%, no sharp cut-off; inactive = mostly below about 27%
Target sequence (Q96LD8 whole entry, looked up): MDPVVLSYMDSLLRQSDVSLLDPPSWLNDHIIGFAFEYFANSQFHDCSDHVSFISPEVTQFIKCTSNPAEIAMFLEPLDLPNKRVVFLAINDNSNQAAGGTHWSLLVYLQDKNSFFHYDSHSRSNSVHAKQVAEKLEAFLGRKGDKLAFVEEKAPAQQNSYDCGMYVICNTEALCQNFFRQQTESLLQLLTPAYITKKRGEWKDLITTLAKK
SENP7 block: SENP7 protease inhibition; Q9BQF6; recombinant SENP7, Z-RLRGG-aminoluciferin luminescence, 40 min; inhibition, % at 5 µM; hit rate 1.5% among 330,000; AID 434973;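 active = inhibition above about 50% at the single test dose, limit read from the data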;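 note: plate controls were DMSO with enzyme for no effect and no enzyme buffer wells for full effect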
SENP6 block: SENP6 protease inhibition; inhibition, % at 10 µM; hit rate 1.8% among 330,000; Q9GZR1; AID 2599; Recombinant SENP6 catalytic domain, aminoluciferin luminescence;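 active = inhibition above about 50% at the single tested dose, limit read from the data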;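 note: plate controls were DMSO wells with enzyme for no effect and DMSO wells lacking enzyme for full effect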
Target sequence (Q9GZR1 628-1112 limits assumed): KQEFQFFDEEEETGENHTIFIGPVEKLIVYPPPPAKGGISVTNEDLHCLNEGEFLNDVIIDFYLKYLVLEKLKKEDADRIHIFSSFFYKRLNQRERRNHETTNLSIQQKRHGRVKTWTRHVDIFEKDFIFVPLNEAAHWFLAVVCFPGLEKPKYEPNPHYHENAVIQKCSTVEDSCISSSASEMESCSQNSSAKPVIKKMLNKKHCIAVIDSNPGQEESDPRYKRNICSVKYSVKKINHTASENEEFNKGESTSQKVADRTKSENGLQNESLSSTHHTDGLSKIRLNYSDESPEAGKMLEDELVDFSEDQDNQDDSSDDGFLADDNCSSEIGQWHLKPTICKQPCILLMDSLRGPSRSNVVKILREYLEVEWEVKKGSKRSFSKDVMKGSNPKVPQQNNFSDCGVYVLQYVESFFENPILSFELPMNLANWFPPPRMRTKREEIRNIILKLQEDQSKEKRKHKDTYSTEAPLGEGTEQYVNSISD
Platelet DG rel: modulates dense granule release in human platelets. human platelet-rich plasma, SFLLRN dense granule ATP release, luminescence. inhibition, %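 (compounds screened at 7.5 µM in platelet-rich plasma)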. hit rate 0.22% among 300,000. AID 1663;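 active = mean replicate score, as percent of positive control, at or above 50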
SENP8 block-2: blocks the human protease SENP8. purified SENP8, Z-RLRGG-aminoluciferin cleavage, luminescence. hit rate 1.2% among 330,000. Q96LD8. inhibition, % at 10 µM. AID 2540; in the data active = inhibition above about 50%
SENP8 confirm: human SENP8 inhibition, confirmed; AID 488912; inhibition, % at 12.5 µM; shares compounds with SENP7 block; Recombinant SENP8, Z-RLRGG-aminoluciferin luminescence, 60 min; hit rate 40% among 6,200;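 active = mean inhibition across replicates above about 50%, limit read from the data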
SENP6 conf: human SENP6 inhibition, confirmed | shares compounds with SENP7 block | recombinant SENP6, Z-RLRGG-aminoluciferin luminescence | inhibition, % at 12.5 µM | hit rate 58% among 6,200 | AID 488915
SENP7 confirm: human SENP7 inhibition, confirmed. hit rate 69% among 6,200. inhibition, % at 12.5 µM. AID 488917. shares compounds with SENP7 block. recombinant SENP7, Z-RLRGG-aminoluciferin luminescence, 40 min
Casp3 select: inhibits human caspase-3 in SENP selectivity test. shares compounds with SENP7 block. purified caspase-3, Z-DEVD-aminoluciferin luminescence, 60 min. inhibition, % at 12.5 µM. hit rate 60% among 6,200;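 active = mean inhibition above about 50%, limit read from the data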;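 note: plate controls were enzyme with DMSO for no effect and wells without caspase-3 for full effect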
Luc interf: luminescence interference (SENP counter-screen). inhibition, % at 12.5 µM. shares compounds with SENP7 block. Pre-incubated SENP8/Z-RLRGG-aminoluciferin, luciferase luminescence interference. hit rate 39% among 6,200;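 active = mean inhibition above about 50% when retested at one dose, limit read from the data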;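 note: plate controls were DMSO wells with completed reaction for no effect and substrate without enzyme for full effect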
The depositor's hits bear a star; i = inactive; / = not tested or not shown.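 Rule for the calls, unless noted: active = mean inhibition above about 50% in the one-dose retest (limit read from the data); inactive = the rest.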

SMILES	SENP8 block-1	SENP7 block	SENP6 block	Platelet DG rel	SENP8 block-2	SENP8 confirm	SENP6 conf	SENP7 confirm	Casp3 select	Luc interf
COc1cc(/C(C)=C/c2ccccc2)c2c(c1)oc1ccccc12	/	/	/	-1.7	/	/	/	/	/	/
C/C(=N\NC(=O)c1nn(C)c(C)c1Br)c1ccc(NC(=O)c2ccoc2C)cc1	-7.5	59.6*	41.1	-25.5	-6.7	-1.7	2.1	-0.3	11.8	13.4
O=C1c2ccc3c4c(ccc(c24)C(=O)N1NC(=O)C(F)(F)F)CC3	-252.4	-14.3	-13.5	4.1	4.0	/	/	/	/	/
Cc1cc2nn(-c3cccc4ccccc34)nc2cc1N	-353.4	11.8	13.5	-4.5	-3.6	/	/	/	/	/
OCCNc1cc(Cl)ncn1	6.9	-1.8	-1.2	6.9	5.9	/	/	/	/	/
COCCn1c(C)cc(C(=O)CSc2n[nH]c(N)n2)c1C	22.2	-6.7	-5.1	6.2	-8.6	/	/	/	/	/
O=C(Nc1ccc2c(c1)OCO2)c1noc2c1CCCCC2	13.9	59.6*	73.9*	13.4	42.7	62.8*	63.4*	87.4*	66.7*	69.0*
OCCC1CN(Cc2ccc3c(c2)CCO3)CCN1C1CCCC1 (configuration not stated)	15.7	5.2	16.6	0.8	10.4	/	/	/	/	/
S=C(Nc1ccc2nsnc2c1)N1CCCCCC1	-149.4	53.0*	92.8*	4.8	89.4*	19.7	29.9	16.8	45.8	57.9*
O=C(Nc1ccc(N2CCCC2)c(Cl)c1)c1cccs1	-7.1	48.5	26.4	7.4	58.2*	79.3*	74.5*	92.1*	70.1*	62.2*
Clc1ccccc1NN(Cc1ccncc1)c1ccccc1Cl	13.1	/	/	/	/	/	/	/	/	/
Oc1ccc(/C=N/Nc2cccc3cccnc23)c(O)c1	-22.3	77.3*	88.6*	7.9	82.3*	72.9*	88.8*	99.3*	65.0*	20.1
CC(=O)Nc1ccccc1C(=O)N1CCN(Cc2ccc3c(c2)OCO3)CC1	5.0	-1.6	-7.4	-4.0	-4.1	/	/	/	/	/
Cc1ccc(C)c(Nc2ccc3nonc3c2[N+](=O)[O-])c1	31.2	-5.8	-4.5	4.5	0.7	/	/	/	/	/
N#Cc1ccsc1NC(=O)CCc1ccccc1	8.3	70.4*	23.0	2.8	60.1*	13.7	27.8	68.3*	53.2*	47.0
COc1ccccc1CNC(=O)c1cccc(NC(=O)c2ccccc2)c1	16.8	4.5	93.5*	5.9	-2.2	-6.0	-10.7	2.7	1.1	1.6
C/C(=N/NC(=O)c1ccccc1O)c1ccc(N2C(=O)C3CCCCC3C2=O)cc1 (configuration not stated)	-56.5	21.8	61.8*	6.3	-5.8	-3.3	-2.4	-8.0	-2.8	-4.0
Cn1c(CNc2ccc(Br)cc2)nc2ccccc21	9.0	71.6*	69.6*	4.4	59.0*	-3.4	63.4*	86.6*	62.7*	70.1*
COc1ccc(/C=C/C(=O)Nc2cccnc2Cl)cc1	-17.0	91.5*	89.2*	40.4	88.9*	8.0	92.2*	100.7*	94.6*	61.9*
O=C(N/N=C/C(Br)=C\c1ccccc1)c1cccs1	8.6	29.9	62.7*	11.5	51.7*	18.5	48.8	76.8*	30.0	6.8
Clc1ccccc1Nc1nnc(-c2ccncc2)s1	-398.8	100.3*	97.8*	68.8*	96.2*	98.2*	99.0*	101.9*	97.4*	33.7
COc1cc(N)c2ncsc2c1	24.2	/	/	/	/	/	/	/	/	/
CC(=O)/C(N=Nc1ccc(SC(F)F)cc1)=C(\C)O	24.1	48.3	66.1*	-0.3	45.1	46.5	64.1*	59.9*	62.4*	39.0
O=C(Nc1nc2ccccc2[nH]1)c1ccc(Cl)cc1	-38.1	90.1*	93.2*	17.8	87.1*	42.1	92.0*	99.9*	93.2*	24.1
O=C(O)c1cccc(NC(=O)c2cc(NC(=O)c3ccccc3)cc(NC(=O)c3ccccc3)c2)c1	0.5	10.4	89.8*	-11.5	-2.0	15.4	7.5	-0.5	-4.7	-5.3
SMILES	SENP8 block-1	SENP7 block	SENP6 block	Platelet DG rel	SENP8 block-2	SENP8 confirm	SENP6 conf	SENP7 confirm	Casp3 select	Luc interf
Cc1cc2c(cc1S(=O)(=O)N1CCN(c3cccc(C)c3C)CC1)OCCN2C	-34.6	-6.2	2.4	5.2	-9.6	/	/	/	/	/
CC(C)Cc1csc(NC(=O)c2ccc(Br)cc2)c1C(=O)O	7.3	-5.3	93.8*	-4.8	87.6*	92.2*	94.0*	92.5*	80.3*	58.4*
O=C(NCc1ccccc1OC(F)(F)F)C1CCC(=O)N(CCCN2CCOCC2)C1 (configuration not stated)	0.5	/	/	/	/	/	/	/	/	/
COc1ccc(NC(=O)c2cc(-c3ccccc3Cl)on2)cc1OC	28.3	-0.6	-0.3	0.7	1.8	/	/	/	/	/
Oc1ccc(NCc2ccccc2OCc2ccccc2F)cc1	76.5*	31.0	60.1*	13.8	19.8	17.4	19.9	5.1	6.7	5.2
O=C(OCc1ccccc1)N(CCCCN(CCCNCc1ccccc1)C(=O)OCc1ccccc1)CCCNCc1ccccc1	22.9	/	/	/	/	/	/	/	/	/
Cc1cc2ncc(-c3ncc(C(F)(F)F)cc3Cl)cn2n1	-14.7	59.5*	-19.4	6.7	26.1	26.0	40.4	76.6*	78.9*	28.4
Nc1nn2cc(-c3ccccc3)nc2c2ccccc12	-402.9	68.9*	33.2	18.3	56.4*	78.3*	76.5*	91.3*	72.8*	73.8*
CCOc1ccc(N2CC(C(=O)Nc3ccncc3)CC2=O)cc1 (configuration not stated)	19.1	5.4	-16.6	22.1	8.3	/	/	/	/	/
Nc1n[nH]c(N)c1N=Nc1ccccc1	26.6	4.0	-5.2	20.8	-1.7	/	/	/	/	/
Cc1ccc(C(=O)c2coc3ccc(OCC(=O)O)cc23)cc1	19.0	28.7	66.0*	/	33.2	47.1	43.1	77.0*	78.5*	65.7*
CC(C)(C)OC(=O)N1CCC(NC(=O)c2[nH]cnc2C(=O)Nc2cccc(Cl)c2)CC1	-9.1	0.8	-15.8	/	-3.1	/	/	/	/	/
CCn1c(COc2ccccc2C)nc2ccccc21	17.5	47.1	74.6*	-2.5	58.5*	41.3	39.7	78.5*	53.1*	28.6
Cc1cc2c(cc1C)C(=O)NC(C)(C)C2	6.4	58.8*	-0.6	-3.5	-4.3	6.4	6.3	1.5	0.7	-3.0
COc1cccc(C(O)c2ncc(-c3ccc(C(F)(F)F)cc3)[nH]2)c1 (configuration not stated)	13.4	/	/	/	/	/	/	/	/	/
CC[C@H](C)[C@H]1CNC(=O)C(=O)N1CC1CCN(CCc2ccccc2)CC1	4.6	/	/	/	/	/	/	/	/	/
CCCn1c(/N=C/c2c[nH]c3ccccc23)nc2ccccc21	-6.8	11.9	8.4	-0.9	3.5	/	/	/	/	/
Cc1ccc(NC(=O)CN(C)S(=O)(=O)c2cccs2)cc1C	5.6	-4.2	-15.8	-2.0	-0.9	/	/	/	/	/
O=C(Nc1ccc2ccccc2c1)c1ccccc1[N+](=O)[O-]	i	/	/	/	/	/	/	/	/	/
